# In PubChem BioAssay (NCATS):
# Activity calls are given as the source filed them. The call rests on the fitted dose curve; in most records, active means well fitted inhibition curve with a large enough effect; inconclusive means small, poorly fitted or top-dose-only effect; inactive means flat fitted curve, though single readings scatter.
# Test system: Nanoluciferase (engineered Oplophorus gracilirostris luciferase)
# Experiment: Primary Nanoluciferase (NLuc) qHTS assay for identification of artifact compounds. (AID 1845222);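 further: NLuc secreted into diluted conditioned medium of S16 cells; 0% = DMSO and -100% = no enzyme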
# Settings: NLuc-conditioned medium, Nano-Glo luminescence, 5 min; series mostly up to 54.1 µM; activity, negative = inhibition: at the top concentration
# Procedure, shortened: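 Using secreted nanoluciferase in S16 culture medium (0.22 um filtered, 1:55 dilution), compounds were preincubated 15 min at RT. Signal was generated with Nano-Glo reagent (1:100) over 5 min.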
row,SMILES,"activity, negative = inhibition"
1,COc1cc(C(C)=O)ccc1O[C@@H]1O[C@H](CO[C@@H]2OC[C@@H](O)[C@H](O)[C@H]2O)[C@@H](O)[C@H](O)[C@H]1O,2.53% [at 25.7 µM] (inactive)
2,COC(=O)Cn1nc(-c2cccc(OC)c2)c2ccccc21,-2.42% (inactive)
3,CC1OC(O[C@@H]2[C@H](O)[C@@H](OC3OC(CO)C(O)C(O)C3O)[C@H](OC(=O)[C@]34CCC(C)(C)C[C@H]3C3=CCC5[C@@]6(C)CC[C@H](O[C@@H]7O[C@H](C(=O)O)[C@@H](O)[C@H](O[C@@H]8OC[C@@H](O)[C@H](O)[C@H]8O)[C@H]7O[C@@H]7O[C@H](CO)[C@H](O)[C@H](O)[C@H]7O)[C@@](C)(C=O)C6CC[C@@]5(C)[C@]3(C)C[C@H]4O)O[C@@H]2C)C(O)C(O)C1OC1OCC(O)C(O)C1O (some centres undefined),0% [at 6.45 µM] (inactive)
4,CC1=C2C[C@@]3(C)[C@@H](CCC[C@@H]3C)C[C@@]2(O)OC1=O,3.76% (inactive)
5,C[C@]1(C2CCCC2)Cc2cc(OCC(=O)O)c(Cl)c(Cl)c2C1=O,-13.5% (inactive)
6,O=C(O[C@H]1[C@H](Oc2ccc(O)cc2CO)O[C@H](CO)[C@@H](O)[C@@H]1O)c1ccccc1,1.02% [at 25.7 µM] (inactive)
7,CCC(C)C(=O)OC[C@H]1O[C@H](O[C@H]2O[C@H](CO)[C@@H](O)[C@H](O)[C@H]2O)[C@H](O)[C@@H](O)[C@@H]1O (some centres undefined),3.32% [at 25.7 µM] (inactive)
8,C/C=C1\[C@H](O[C@@H]2O[C@H](CO)[C@@H](O)[C@H](O)[C@H]2O)OC=C(C(=O)OCCc2ccc(O)cc2)[C@H]1CC(=O)OCCc1ccc(O)cc1,-0.872% [at 25.7 µM] (inactive)
9,COc1cc(O)cc2c1C(=O)OC(C)CCCCCCC2 (centres undefined),-0.534% (inactive)
10,COc1ccc(CCC(=O)c2c(O)cc(O[C@@H]3O[C@H](CO)[C@@H](O)[C@H](O)[C@H]3O[C@@H]3O[C@@H](C)[C@H](O)[C@@H](O)[C@H]3O)cc2O)cc1O,0.836% (inactive)
11,COc1ccc(C2OCC3C(c4cc(OC)c5c(c4)OCO5)OCC23)cc1OC (centres undefined),-5.92% [at 25.7 µM] (inactive)
12,COc1cc(C)c(C(=O)O[C@@H]2[C@H](O)[C@@H](CO)O[C@H]2n2ccc(=O)[nH]c2=O)c(OC)c1,-1.56% [at 25.7 µM] (inactive)
13,CC(C)C1(O)NC(=O)C(CC2(O)c3ccccc3N3C(=O)C(C)(C)NC32)n2c1nc1ccccc1c2=O (centres undefined),-4.53% [at 25.7 µM] (inactive)
14,C/C=C(\C)C(=O)OCC1OC(OCC2OC(OC3(CO)OC(CO)C(O)C3O)C(O)C(O)C2O)C(O)C(O)C1O (centres undefined),2.75% [at 25.7 µM] (inactive)
15,CC1(C)CC[C@]2(C(=O)O)CC[C@]3(C)C(=CCC4[C@@]5(C)CC[C@H](O[C@@H]6O[C@H](C(=O)O)[C@@H](O)[C@H](O[C@@H]7O[C@H](CO)[C@H](O)[C@H](O)[C@H]7O)[C@H]6O[C@@H]6O[C@H](CO)[C@@H](O)[C@H](O)[C@H]6O)C(C)(C)C5CC[C@]43C)[C@@H]2C1 (some centres undefined),-1.21% [at 6.45 µM] (inactive)
16,C=C1C(O)C(O)C2(CC3C(C)=CCC4C(C)(C(=O)O)CCCC34C)OC2C1O (centres undefined),-0.83% (inactive)
17,CC(O)C/C=C/C=C/C(=O)OC1C=C2COC(=O)C2(O)C2(C)CCCC(C)(C)C12 (centres undefined),-5.63% (inactive)
18,CSCC1OC(n2cnc3c(=O)[nH]cnc32)C(O)C1O (centres undefined),0.463% (inactive)
19,COc1cc(/C=C/C(=O)OC[C@H]2O[C@@H](OC3OC=C(C(=O)O)C4C(O)CC(C)(O)C34)[C@H](O)[C@@H](O)[C@@H]2O)cc(OC)c1O (some centres undefined),4.57% [at 25.7 µM] (inactive)
20,NC(=O)c1ccc(F)c2c1C[C@@H](N(C1CCC1)C1CCC1)CO2,0% (inactive)

row,SMILES,"activity, negative = inhibition"
1,CC(=O)O[C@H]1C[C@@]2(C)[C@@H](CC[C@H]3[C@@]4(C)C=CC(=O)[C@@H](C)[C@@H]4[C@H](OC(C)=O)C(=O)[C@@]32C)/C1=C(\CCC=C(C)C)C(=O)O,3.68% [at 25.7 µM] (inactive)
2,CC1(C)CC=C(C#Cc2ccccc2)c2cc(/C=C/c3ccc(C(=O)O)cc3)ccc21,-4.05% (inactive)
3,CC(C)CC(=O)O[C@@H]1O[C@H](CO)[C@@H](O[C@H]2O[C@H](C)[C@@H](N[C@H]3C=C(CO)[C@@H](O[C@H]4O[C@H](CO)[C@@H](O[C@H]5O[C@H](CO)[C@@H](O[C@H]6O[C@H](CO)[C@@H](O)[C@H](O)[C@H]6O)[C@H](O)[C@H]5O)[C@H](O)[C@H]4O)[C@H](O)[C@H]3O)[C@H](O)[C@H]2O)[C@H](O)[C@H]1O,0.158% [at 11.6 µM] (inactive)
4,COC(=O)C1=C[C@@H](O)[C@@H](O)[C@H](O[C@@H]2O[C@H](CO)[C@@H](O)[C@H](O)[C@H]2OC(=O)/C=C/c2ccccc2)C1,0.187% [at 25.7 µM] (inactive)
5,C[C@@H]1CC2OC(=O)C3=C2C(CCC3O)[C@@]12C[C@@H](c1ccoc1)OC2=O (some centres undefined),-0.0142% (inactive)
6,C[C@@H]1O[C@@H](O[C@H]2[C@@H]3C=CO[C@@H](O[C@@H]4O[C@H](CO)[C@@H](O)[C@H](O)[C@H]4O)[C@@H]3[C@@]3(CO)O[C@@H]23)[C@H](OC(=O)/C=C/c2ccc(O)cc2)[C@H](O)[C@H]1O,1.59% [at 25.7 µM] (inactive)
7,CC(=O)OC12CC(C)C(OC(=O)c3ccccc3)C1/C=C(/C)C(OC(=O)c1ccccc1)CC(=O)C(C)(C)/C=C/C(C)C2=O (centres undefined),3.78% [at 25.7 µM] (inactive)
8,C=Cc1ccc(O[C@@H]2O[C@H](CO[C@@H]3O[C@@H](C)[C@H](O)[C@@H](O)[C@H]3O)[C@@H](O)[C@H](O)[C@H]2O)cc1,4.52% [at 25.7 µM] (inactive)
9,CCC/C=C/C=C/C1CC(O)C(O)C(=O)C1CO (centres undefined),2.76% (inactive)
10,Cc1ncc(NC(=O)c2ccc(CN3CCN(C)CC3)c(C(F)(F)F)c2)cc1Nc1nccc(-c2cccnc2)n1,-0.376% (inactive)
11,NC1(c2ccc(NC(=O)c3ccnc(-c4cc(C(=O)O)ccn4)c3)cc2)CC1,-6.47% (inactive)
12,CCC1=C(C)C(=O)C(C)CC12C(=O)CCC2C(=O)O (centres undefined),-0.617% (inactive)
13,Cc1c(O)cc2c(c1O)COC1(O)CCCOC21 (centres undefined),1.11% (inactive)
14,CO[C@H]1c2cc(C(C)C)c(O)c(O)c2[C@@]23CCCC(C)(C)C2[C@@H]1OC3=O (some centres undefined),-1.06% (inactive)
15,COc1cc(OC)cc(-c2ccc3c(-c4ccc(F)cc4)[nH]nc3n2)c1,4.43% (inactive)
16,CCN1CCN(C(=O)N[C@@H](C(=O)N[C@@H]2C(=O)N3[C@@H]2SC(C)(C)[C@@H]3C(=O)O)c2ccccc2)C(=O)C1=O,3.71% (inactive)
17,COc1cc(/C=C/C(=O)O[C@H]2C[C@@H]3C(C(=O)O)=CO[C@@H](O[C@@H]4O[C@H](CO)[C@@H](O)[C@H](O)[C@H]4O)[C@@H]3[C@H]2C)ccc1O,-0.164% [at 25.7 µM] (inactive)
18,CC1OC(OC2C(OC(=O)[C@]34CCC(C)(C)C[C@H]3C3=CCC5[C@@]6(C)CC[C@H](OC7OC(C(=O)O)C(O)C(O)C7O)C(C)(C)C6CC[C@@]5(C)[C@]3(C)CC4O)OC(CO)C2O)C(O)C(O)C1OC1OCC(O)C(O)C1O (some centres undefined),0% [at 11.6 µM] (inactive)
19,COc1ccc2[nH]c(S(=O)Cc3ncc(C)c(OC)c3C)nc2c1 (centres undefined),0.198% (inactive)
